Test [1] has as its system Vero E6 infected with SARS-CoV-2. Put plainly: morphology score (similarity to uninfected cells); higher = more like uninfected cells. To be noted: 24 h.
For test [2] the test system is unchanged. Kind of test: SARS-CoV-2 infection rate relative to infected DMSO; higher = more infection, active = 60 or less. To be noted: 24 h.

For `CCCN[C@H]1CCc2nc(N)sc2C1` [pramipexole] (10 µM), the morphology score in test [1] stood at 0.032. Also, the SARS-CoV-2 infection rate in test [2] was 120% (inactive).

`CC[C@]12C=CCN3CC[C@@]4(c5cc([C@@]6(C(=O)OC)C[C@@H]7C[C@@H](C(C)(F)F)CN(Cc8c6[nH]c6ccccc86)C7)c(OC)cc5N(C)[C@H]4[C@@](O)(C(=O)OC)[C@@H]1OC(C)=O)[C@@H]32` [Vinflunine Ditartrate] (10 µM): the morphology score in test [1] is -0.12. In addition, the SARS-CoV-2 infection rate in test [2] was 105% (inactive).

Consider `CN1C(=O)N(c2cc(Cl)cc(Cl)c2)C(=O)[C@]12CN(c1ccc(C(=O)O)cn1)C[C@H]2c1ccc(C#N)cc1` (10 µM), for which the morphology score in test [1] amounted to 0.0204. Moreover, in test [2], the SARS-CoV-2 infection rate is 114% (inactive).

In test [1], `Fc1ccc(-c2nc3n(c2-c2ccncc2)CCS3)cc1` (10 µM) registered a morphology score of 0.209. The SARS-CoV-2 infection rate in test [2] was 94% (inactive).

With `O=S1(=O)OC(c2ccc(O)cc2)(c2ccc(O)cc2)c2ccccc21` [phenolsulfonphthalein] (10 µM), the morphology score in test [1] came to 0.1. In addition, the SARS-CoV-2 infection rate in test [2] was 105% (inactive).

As to `O=C(NCC1(N2CCN(c3ccccc3)CC2)CCOCC1)c1cccnc1Sc1ccccc1` (10 µM), the morphology score in test [1] was -0.047. Besides, the SARS-CoV-2 infection rate in test [2] is 112% (inactive).

`C[C@@H]1CCN(C(=O)CC#N)C[C@@H]1N(C)c1ncnc2[nH]ccc12` (10 µM): the morphology score in test [1] was 0.281. Also, in test [2], the SARS-CoV-2 infection rate was 106% (inactive).

In test [1], `CCN1CCN(c2ccc(C(C)(C)NC(=O)c3cc4[nH]c5ccccc5c(=O)c4cc3F)cn2)CC1` (10 µM) displayed a morphology score of 0.572. In test [2], the SARS-CoV-2 infection rate was 55% (active).

In test [1], `CC(C)C(=O)OC[C@H]1O[C@@H](n2ccc(N)nc2=O)[C@](C)(F)[C@@H]1OC(=O)C(C)C` [mericitabine] (10 µM) yielded a morphology score of 0.0222. The SARS-CoV-2 infection rate in test [2] is 102% (inactive).

`Cc1cc(O)c2c(=O)c3c(O)cc(O)c4c5c(O)cc(O)c6c(=O)c7c(O)cc(C)c8c1c2c(c34)c(c78)c65` [hypericin] (10 µM): in test [1], the morphology score is -0.152. The SARS-CoV-2 infection rate in test [2] was 114% (inactive).

Regarding `O=C(NCCN1CCC2(CC1)C(=O)NCN2c1cccc(F)c1)c1ccc2ccccc2c1` (10 µM), the morphology score in test [1] stood at 0.766. Moreover, in test [2], the SARS-CoV-2 infection rate was 26% (active).

With `CN1C(=O)CC(c2ccccc2)C1=O` (stereo unspecified) [phensuximide] (10 µM), the morphology score in test [1] was found to be 0.0814. The SARS-CoV-2 infection rate in test [2] is 112% (inactive).

`CNC(=O)c1cccc2cc(Oc3ccnc4cc(OCC5(N)CC5)c(OC)cc34)ccc12` [lucitanib] (10 µM) showed a morphology score in test [1] of 0.0362. Moreover, the SARS-CoV-2 infection rate in test [2] is 104% (inactive).

Turning to `CCCCCCCCCCCCCCCC(=O)OC(CC(=O)[O-])C[N+](C)(C)C` (stereo unspecified) [palmitoylcarnitine] (0.833333 µM), the morphology score in test [1] was -0.0181. Also, in test [2], the SARS-CoV-2 infection rate was 106% (inactive).

For `CN(C(=O)Cc1ccccc1)[C@H](CN1CCCC1)c1ccccc1` (10 µM), in test [1], the morphology score is 0.0751. Also, in test [2], the SARS-CoV-2 infection rate was 102% (inactive).

For the compound `CC(=O)[C@H]1CC[C@H]2[C@@H]3CC=C4C[C@@H](O)CC[C@]4(C)[C@H]3CC[C@]12C` [pregnenolone] (10 µM), the morphology score in test [1] is -0.283. The SARS-CoV-2 infection rate in test [2] is 112% (inactive).

Turning to `O=C(NCC(=O)N1CC[C@H](N[C@H]2CC[C@@](O)(c3ccc(-c4ncccn4)cn3)CC2)C1)c1cccc(C(F)(F)F)c1` (10 µM), the morphology score in test [1] was 0.0269. Further, in test [2], the SARS-CoV-2 infection rate was 106% (inactive).

Consider `CN(C)C(=N)NCCC[C@H](N)C(=O)O` [asymmetrical-dimethylarginine] (10 µM), for which the morphology score in test [1] is 0.217. In addition, in test [2], the SARS-CoV-2 infection rate is 95.5% (inactive).

`CCN1C[C@]2(OC(=O)c3ccccc3NC(C)=O)CC[C@H](OC)[C@@]34[C@@H]2C[C@@H]([C@@H]13)[C@@]1(O)C[C@H](OC)[C@H]2C[C@@H]4[C@]1(O)[C@H]2OC` [lappaconite] (10 µM) displayed a morphology score in test [1] of 0.0794. In test [2], the SARS-CoV-2 infection rate was 118% (inactive).

As to `CC(/C=C/C(=O)NO)=C\[C@@H](C)C(=O)c1ccc(N(C)C)cc1` [trichostatin-a] (0.833333 µM), the morphology score in test [1] was -0.0945. In test [2], the SARS-CoV-2 infection rate was 108% (inactive).

For the compound `CC[C@H](C)[C@H](N)C1=N[C@H](C(=O)N[C@@H](CC(C)C)C(=O)N[C@H](CCC(=O)O)C(=O)N[C@H](C(=O)N[C@H]2CCCCNC(=O)[C@H](CC(N)=O)NC(=O)[C@@H](CC(=O)O)NC(=O)[C@H](Cc3cnc[nH]3)NC(=O)[C@@H](Cc3ccccc3)NC(=O)[C@H]([C@@H](C)CC)NC(=O)[C@@H](CCCN)NC2=O)[C@@H](C)CC)CS1` [bacitracin] (10 µM), the morphology score in test [1] was -0.109. The SARS-CoV-2 infection rate in test [2] was 112% (inactive).

In test [1], `CCC(=O)NO` (10 µM) returned a morphology score of 0.00785. Also, the SARS-CoV-2 infection rate in test [2] is 112% (inactive).

In test [1], `CC[C@H](C)C(=O)O[C@H]1C[C@H](O)C=C2C=C[C@H](C)[C@H](CC[C@@H](O)C[C@@H](O)CC(=O)O)[C@H]21` (10 µM) came in with a morphology score of 0.0616. Moreover, the SARS-CoV-2 infection rate in test [2] is 106% (inactive).
